Results published in PubChem BioAssay (NCI).
This is part of a sample that, as a whole, favours compounds with a hit. Of some 79,000 tested, about 15% had one in any assay. Calls of active or inactive are those of the source. No stated cut-off is given here; in the data, active means growth inhibition above about 70%; inactive means the rest.

Columns and labels:
[1] = NCI Yeast Anticancer Drug Screen. Data for the rad50 strain (AID 155);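 further: 0% = growth of vehicle-only cultures of the same strain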; settings: S. cerevisiae rad50 strain growth inhibition; at 50.0 µM; hits give high values
Procedure, shortened: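 Compounds were tested on a yeast strain with an engineered DNA damage repair alteration; the reported value is growth inhibition normalised to vehicle treatment.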

[2] = NCI Yeast Anticancer Drug Screen. Data for the mec2-1 strain (AID 157); settings: S. cerevisiae mec2-1 strain, at 50.0 µM, hits give high values
Procedure, shortened: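 Vehicle-treated cultures served as reference for growth inhibition of compound-exposed mec2-1 yeast.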

[3] = NCI Yeast Anticancer Drug Screen. Data for the sgs1 mgt1 strain (AID 161);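 further: 0% = growth of cultures given vehicle only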; settings: S. cerevisiae sgs1 mgt1 strain, at 50.0 µM, hits give high values
Procedure, shortened: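 Genetically altered yeast, compound exposure, growth inhibition relative to vehicle.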

[4] = NCI Yeast Anticancer Drug Screen. Data for the cln2 rad14 strain (AID 165);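 further: 0% = growth equal to vehicle treated cultures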; settings: S. cerevisiae cln2 rad14 strain, at 50.0 µM, hits give high values
Procedure, shortened: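 Each compound was tested on cln2 rad14 yeast. Inhibition of growth was calculated against vehicle-exposed controls.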

[5] = NCI Yeast Anticancer Drug Screen. Data for the bub3 strain (AID 167); settings: S. cerevisiae bub3 mutant strain, at 50.0 µM, hits give high values
Procedure, shortened: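 Growth of a checkpoint-deficient yeast mutant is measured after compound exposure. Values represent inhibition relative to vehicle.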

[6] = NCI Yeast Anticancer Drug Screen. Data for the mlh1 rad18 strain (AID 175); settings: S. cerevisiae mlh1 rad18 strain growth inhibition; at 50.0 µM; hits give high values
Procedure, shortened: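 Vehicle-treated cultures served as the reference for growth inhibition in a yeast strain carrying DNA damage repair alterations exposed to each compound.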

Measured: growth inhibition

O=C1CN(c2ccccc2)Cc2nc(Cl)ccc2N1
inactive: [1] 39.9% | [2] 7.45% | [3] 24.4% | [4] 17.4% | [5] 3.55%

CC(N(C)Cc1ccccc1)C(C)(O)c1ccccc1 (stereo not drawn)
inactive: [1] -10.4% | [2] 6.55% | [3] 7.75% | [4] -24.9% | [5] 51% | [6] 30.8%

Cc1ccnc(NS(=O)(=O)c2ccc(N=Cc3ccccc3O)cc2)n1
inactive: [1] -28.4% | [2] -20.1% | [3] -13.9% | [4] -40.4% | [5] -36.2%

CNC(=O)OCc1c(COC(=O)NC)c(-c2ccc(S(C)(=O)=O)cc2)n(C)c1C
inactive: [1] 49% | [2] -3.3% | [3] -16.2% | [4] 5.25% | [5] -10.1%

CCOC(=O)N1CCC2C(=C(C)C(C)C3=C2C(=O)c2ccccc2C3=O)C1 (stereo not drawn)
inactive: [1] -11.5% | [2] -3.5% | [3] -8.9% | [4] 16.9% | [5] 62.4%

O=C(O)/C=C/C(=O)N(c1ccccc1)N(C(=O)/C=C/C(=O)O)c1ccccc1
inactive: [1] 5.9% | [2] -9.05% | [3] 5.15% | [4] 5.65% | [5] 5.55%

O=C(O)CCCCn1cnc2c(=S)nc[nH]c21
inactive: [1] -6.1% | [2] -5.85% | [3] -13.7% | [4] -7.3% | [5] -44%

CS(=O)(=O)N1CCCN(S(C)(=O)=O)COC1
inactive: [1] 6.2% | [2] -6.65% | [3] -8.75% | [4] -2.45% | [5] 13.4%

Cc1csc2nc(-c3cccs3)nn12
inactive: [1] 0.75% | [2] -15.4% | [3] 7.4% | [4] -1.55% | [5] -7.15%

COc1ccccc1C(=O)N/N=C\c1c[nH]c2ccccc12
inactive: [1] -3.35% | [2] 2.05% | [3] -4.85% | [4] -6.25% | [5] -5.15%

CCN(C/C=C/CN(CC)C(=S)Nc1ccccc1)C(=S)Nc1ccccc1
inactive: [1] 29.6% | [2] -7.85% | [3] 5.2% | [4] 18.8% | [5] -1.1%

C=CCNC(=S)N/C=C(\C#N)c1nc2ccccc2s1
inactive: [1] 0.3% | [2] -6.3% | [3] -15% | [4] 32.4% | [5] -4.35%

Cc1cc(Cc2c(F)c(F)c(C(c3cc(C)no3)c3c(F)c(F)c(F)c(F)c3F)c(F)c2F)on1 (stereo not drawn)
inactive: [1] -7.55% | [2] -37.9% | [3] 5.8% | [4] -58.8% | [5] -26.1%

COS(=O)(=O)C=C(c1ccccc1)c1ccccc1
inactive: [1] 12.8% | [2] -27.1% | [3] 15.7% | [4] -24.5% | [5] 6.4%

CC(=O)N/N=C1/NN(C(C)=O)C2(S1)C(=O)Nc1ccc(C)cc12 (stereo not drawn)
inactive: [1] -4.15% | [2] 38.8% | [3] 40.1% | [4] 28.8% | [5] 24.8%

CC1CCC23C1CC(CC(=O)C2(C)O)C3(C)C (stereo not drawn)
inactive: [1] 4.75% | [2] 6% | [3] 5.2% | [4] -49.4% | [5] -21.1%

COC1=CC(=C(C#N)C(=Nc2ccccc2)SC)C=C(OC)C1=O
inactive: [1] 34.1% | [2] 19.1% | [3] 48.9% | [4] 15.3% | [5] 20.6%

Cn1ccc(=S)c2ccccc21
inactive: [1] 18.2% | [2] 1.25% | [3] 9.6% | [4] -56.1% | [5] -2.15%

COC(=O)NS(=O)(=O)CC(=O)c1ccccc1
inactive: [1] 10.2% | [2] -0.3% | [3] -1.55% | [4] 8.9% | [5] 1.3%

CN(CCc1ccccn1)c1ccc2c(c1)C(=O)c1ccccc1-2
inactive: [1] 46.9% | [2] 13.4% | [3] -1.8% | [4] -13.1% | [5] -2.7%

c1ccc2c(c1)c1c(n2CCOCCN2CCCCC2)CCCC1
inactive: [1] 33.9% | [2] 19.9% | [3] 29.3% | [4] 28.1% | [5] 28.4%

CC(C)C(O)C(C)(C)CO (stereo not drawn)
inactive: [1] 10.7% | [2] -15.2% | [3] 4.75% | [4] 2.3% | [5] 11.1% | [6] 32.6%

COC(=O)/C=C/c1c(=O)c(C(=O)OC)cn2cnc3nc[nH]c3c12
inactive: [1] -14.5% | [2] 2.35% | [3] -20.6% | [4] -13.3% | [5] -5.9%

Cn1c(=O)n2c(-c3ccccc3)c(-c3ccccc3)n2c1=O
inactive: [1] 6.85% | [2] -19.6% | [3] -23.8% | [4] 0.5% | [5] -25.9%

[N-]=[N+]=Nc1nn2cnnc2c2[nH]c3ccccc3c12
inactive: [1] 46% | [2] 0.65% | [3] 4.25% | [4] -1.4% | [5] -14.9%

O=c1ccc2cc(Br)ccc2o1
inactive: [1] 6.65% | [2] 16.7% | [3] 16.6% | [4] -16.4% | [5] 10.7%

COc1ccc(CN2C(=S)SC(c3ccc(Cl)cc3)N2c2ccc(OC)cc2)cc1 (stereo not drawn)
inactive: [1] -25.1% | [2] -19.6% | [3] -9.2% | [4] -37%

COc1ccc(-c2c(C(C)=O)c(-c3ccccc3)n(C3OC(CO)C(O)C(O)C3O)c(=S)c2C#N)cc1 (stereo not drawn)
inactive: [1] -17.7% | [2] -3.7% | [3] 6.6% | [4] 3.95% | [5] 1.3%

N#CCC(=O)c1ccc(N)cc1
inactive: [1] 16.1% | [2] -19.6% | [3] 2.2% | [4] 13.9% | [5] -11%

O=C1C=CC(=O)C2C1C21C2CCCC(C2)C2CCCC1C2 (stereo not drawn)
inactive: [1] -11.2% | [2] 16.3% | [3] 4.05% | [4] -23% | [5] -0.65%

Nc1ncnc2c1S(=O)(=O)NCN2
inactive: [1] 5.05% | [2] -15.8% | [3] 0.45% | [4] -17.3% | [5] -3.15%

CC12CCC3C(CCC4CCCCC43C)C1CC/C2=N\O (stereo not drawn)
inactive: [2] 45.6% | [4] 39.8%
active: [1] 90.2% | [3] 79.8% | [5] 85.5%

COC(=O)/C(C)=C/C=C/C(C)C(O)C(C)C1OC(CC(OC)OC)C(C)C(O)C1C (stereo not drawn)
inactive: [1] 28.9% | [2] 22.2% | [3] 9.75% | [4] 2.65% | [5] 2.9%

CC(=O)OCC1OC(Oc2ccccc2)C(OC(C)=O)C(OC(C)=O)C1OC(C)=O (stereo not drawn)
inactive: [1] -3.4% | [2] -5.3% | [3] -0.05% | [4] 12.4% | [5] -4.1%

COc1ccc(CCCNC(=O)Cc2ccccc2CO)cc1OC
inactive: [1] 21.6% | [2] -46.6% | [3] -3.4% | [4] -0.8% | [5] -10.2%

Cc1n[nH]c(=S)n1N
inactive: [1] -9.4% | [2] -1.9% | [3] -24.4% | [4] -25.9% | [5] -14.5%

Fc1ccc(-c2ncc(-c3ccccc3)o2)cc1
inactive: [1] 0.95% | [2] -22.9% | [3] 5.45% | [4] 0.05% | [5] -14.8%

Fc1cccc(C(Nc2nncs2)Nc2nncs2)c1
inactive: [1] 14.1% | [2] -0.1% | [3] -1.7% | [4] -11.6% | [5] -3.8%

O=C(O)C(CCOc1ccccc1)CCOc1ccccc1
inactive: [1] 0.7% | [2] -15.2% | [3] 3.5% | [4] -10.4% | [5] -9.15%

CC(=O)N(/C=C\C1=[N+](C)CCS1)c1ccccc1
inactive: [1] 10.2% | [2] -10.4% | [3] 20.4% | [4] 18.9% | [5] 18.1%

O=S(=O)(O)c1cc(O)c2c(N=Nc3c(S(=O)(=O)O)cc4cc(S(=O)(=O)O)cc(N=Nc5c(S(=O)(=O)O)cc6cc(S(=O)(=O)O)cc(O)c6c5O)c4c3O)cc(S(=O)(=O)O)cc2c1
inactive: [1] -4.7% | [2] 26.6% | [3] 5.45% | [4] -14.8% | [5] -7.6% | [6] 8.5%

Cc1cc(=O)[nH]c(Nc2nc3cc(C)c(C)cc3[nH]2)n1
inactive: [1] 9.6% | [2] -4.9% | [3] 2.05% | [4] 9.2% | [5] -8.2% | [6] -8.4%

CNc1c2c(nc3ccccc13)CCCC2
inactive: [1] 1.95% | [2] -10.3% | [3] -10.1% | [4] -44.4% | [5] 15.1% | [6] -19.2%

CCCCCCCc1cc(OC(=O)c2c(C)cc(OC)cc2O)cc(O)c1C(=O)O
inactive: [1] 13.4% | [2] -16.2% | [3] 8.65% | [4] -10% | [5] -14.2% | [6] 16.8%

CCCCCCC[CH2][Sn]1([CH2]CCCCCCC)[O]C(=O)c2cccnc2[O]1
inactive: [1] 27.4% | [2] 7.3% | [3] 13.2% | [4] 10.3% | [5] 17.2% | [6] 19.8%

CCC(c1ccc(OC)cc1)C(C(C)=O)c1ccc(OC)cc1 (stereo not drawn)
inactive: [1] -5.55% | [2] -13% | [3] -4.1% | [4] -22.9% | [5] 25.6% | [6] -5.85%

CCc1cccc[n+]1CC(=O)c1ccccc1
inactive: [1] -23.5% | [2] 5.85% | [3] -0.85% | [4] -41.8% | [5] 39.7% | [6] 12%
